Reference: PubChem BioAssay (NCATS)
Where “and” joins values, the source holds several entries; their conditions need not be identical. Identical values can stand only once. Results filed as inconclusive are left out. Calls of active or inactive are those of the source. The call rests on the fitted dose curve; in most records, active means well fitted cell-killing curve with a large enough effect; inconclusive means small, poorly fitted or top-dose-only effect; inactive means no such curve, though single readings can be large or run the other way. Non-standard residues stand in square brackets, D forms with d. Residues, ends and D or L forms follow the SMILES beside them. *: point of attachment. Sta = CC(C)C[C@H](N)[C@@H](O)CC(=O)O; Isovaleryl = CC(C)CC(=O)*

Assay: qHTS of pediatric cancer cell lines to identify multiple opportunities for drug repurposing: Confirmatory screen for SK-N-MC cells (AID 1347111);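 further: cells exposed to compound for 48 h before the readout; nearly all actives have a fitted effect of over 70% in size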
Conditions: SK-N-MC cell viability; series mostly up to 45.9 µM
Source text: Drug repurposing or repositioning has been offered as a strategy for drug development in oncology programs. This approach has special potential for childhood cancers and other rare or orphan diseases, where the expected return on new drug development has been a disincentive to pharmaceuticals.
In this project we exploit the poly-pharmacology of drugs to discover new indications via phenotypic screening of a panel of 19 well-characterized cell lines derived from solid tumors seen in children and adolescents. The goal is to identify approved drugs with previously unrecognized anticancer properties that has the potential to reveal new mechanisms and biological processes involved in carcinogenesis or drug resistance. We employed a titration-based paradigm (quantitative high-throughput screening or qHTS), where all compounds were tested at multiple concentrations for their effect on cell viability. Concentration-response curves (CRCs) were derived directly from the primary screen, and both potency and efficacy values were used to identify compounds with robust bioactivity profiles. We screened the NIH Chemical Genomics Center (NCGC) Pharmaceutical Collection (NPC) and Mechanism Interrogation Plate (MIPE) small molecule collections of approved and investigational compounds against these cell lines; and measured metabolically active cells after 48 hours of compound treatment as a proxy for cell viability.
Assay Submitter: Nathalia J. Martinez, National Center for Advancing Translational Sciences, National Institutes of Health, Rockville, MD, USA; email: natalia.martinez@nih.gov
[1] Shen, M et al. Quantitative high-throughput phenotypic screening of pediatric cancer cell lines identifies multiple opportunities for drug repurposing. Oncotarget 2017 Dec 19;9(4):4758-4772. PMID 29435139.
The cells were obtained from University of North Carolina (UNC), Pediatric Preclinical Testing Program (PPT), and Coriell Institute (CI).
qHTS cell viability assay:
Cells were assayed in growth media at a density of 500-1,000 cells/well. Five microliters of cells were dispensed into 1,536-well, white, solid-bottom, TC-treated plates (Greiner Bio One) using a multidrop dispenser and incubated at 37 degrees C, 5% CO2, under a humidified atmosphere for 5 hours. Twenty-three nanoliters of compounds and controls (neutral control DMSO or positive control bortezomib at final concentration of 2.3 µM) were subsequently transferred by Kalypsys pintool. For primary screens, the MIPE collection was tested at 11-point dilutions (final concentrations range from 0.78 nM to 46 µM) and the NPC collection at 8-point dilutions (final concentrations range from 0.59nM to 46 µM). Compounds tested in follow-up screens were assayed at 11-point dilutions. Cells were incubated for 48 hours, followed by addition of 3 uL of CellTiter-Glo (Promega). After a 15 min incubation at room temperature, samples were analyzed for luminescence intensity using a ViewLux High-throughput CCD imager equipped with clear filters.
Potency means the concentration at half of the fitted maximal effect.

Row | Compound | Potency
1 | Cc1ccc(Nc2nccc(N(C)c3ccc4c(C)n(C)nc4c3)n2)cc1S(N)(=O)=O | 18.5 µM (active)
2 | O=C(CCc1ccc(O)cc1)c1c(O)cc(O)cc1O | inactive
3 | CN(C)c1ccc2nc3ccc(=[N+](C)C)cc-3sc2c1 | 1.17 µM (active)
4 | CCCOc1ccc2nc(NC(=O)OC)[nH]c2c1 | 1.31 µM (active)
5 | CCCCc1ccc2nc(NC(=O)OC)[nH]c2c1 | 0.329 µM (active)
6 | Clc1ccc(C(Cn2ccnc2)OCc2ccc(Sc3ccccc3)cc2)c(Cl)c1 (stereo not drawn) | 18.5 µM (active)
7 | CCN(CCO)CCCC(C)Nc1ccnc2cc(Cl)ccc12 (stereo not drawn) | inactive
8 | CC[C@]1(O)C[C@H]2CN(CCc3c([nH]c4ccccc34)[C@@](C(=O)OC)(c3cc4c(cc3OC)N(C=O)[C@H]3[C@@](O)(C(=O)OC)[C@H](OC(C)=O)[C@]5(CC)C=CCN6CC[C@]43[C@@H]65)C2)C1 | 23.3 nM (active) and 104 nM (active)
9 | CCc1nc(N)nc(N)c1-c1ccc(Cl)cc1 | 1.31 µM (active)
10 | CC1(C)C(=O)N(CCN2CCC(C(=O)c3ccc(F)cc3)CC2)c2ccccc21 | 3.29 µM (active)
11 | CCN(CC)CCOc1ccc(Nc2ncc3cc(-c4c(Cl)cccc4Cl)c(=O)n(C)c3n2)cc1 | 0.293 µM (active)
12 | CC(C)CC(=O)N[C@H](C(=O)N[C@H](C(=O)N[C@@H](CC(C)C)[C@@H](O)CC(=O)N[C@@H](C)C(=O)N[C@@H](CC(C)C)[C@@H](O)CC(=O)O)C(C)C)C(C)C (Isovaleryl-VV[Sta]A[Sta]-OH) | 5.22 µM (active)
13 | CC(C)C[C@H](NC(=O)[C@H](Cc1ccccc1)NC(=O)c1cnccn1)B(O)O | 0.0131 µM (active)
14 | CC(=O)O[C@H]1C(=O)[C@@]2(C)C([C@H](OC(=O)c3ccccc3)[C@]3(O)C[C@H](OC(=O)[C@H](O)[C@@H](NC(=O)c4ccccc4)c4ccccc4)C(C)=C1C3(C)C)[C@]1(OC(C)=O)CO[C@@H]1C[C@@H]2O (stereo partly drawn) | 0.0117 µM (active)
15 | Oc1ccc(-c2nc(-c3ccc(F)cc3)c(-c3ccncc3)[nH]2)cc1 | 1.17 µM (active)
16 | O=C1c2c(O)cc(O)cc2OC(c2ccc(O)c(O)c2)C1O (stereo not drawn) | inactive
17 | Clc1ccc(C(Cn2ccnc2)OCc2ccsc2Cl)c(Cl)c1 (stereo not drawn) | 11.7 µM (active)
18 | O=C(NCC1CCCCN1)c1cc(OCC(F)(F)F)ccc1OCC(F)(F)F (stereo not drawn) | 7.37 µM (active)
19 | Nc1nc(OCc2ccccc2)c2[nH]cnc2n1 | inactive
20 | Nc1nc(Cl)nc2c1ncn2[C@H]1C[C@H](O)[C@@H](CO)O1 | 6.57 µM (active)
21 | c1cnc2cc3c(cc2n1)C1CNCC3C1 | inactive
22 | Cc1c(C(=O)NN2CCCCC2)nn(-c2ccc(Cl)cc2Cl)c1-c1ccc(Cl)cc1 | 7.37 µM (active)
23 | Cc1cc(C2CCCCC2)n(O)c(=O)c1 | 5.22 µM (active)
